ChEMBL document CHEMBL3988442, “University of Dundee, Small-Polar-MMV Screening Library” (2021)
About 300 (0.45%) of roughly 67,000 compounds showed an effect of 50% or more. The sample as a whole holds a higher share of strong results than the screen did.

Target: Polyketide synthase Pks13 (Mycobacterium tuberculosis (strain ATCC 25618 / H37Rv)) (UniProt I6X8D2)
Assay: Mycobacterium tuberculosis Polyketide synthase 13 Thioesterase (PKS13)
Format: functional
Parameters: scale not given: in the data most compounds retested in dose-response had high values
Details: 30 µM

Polyketide synthase Pks13 (Mycobacterium tuberculosis (strain ATCC 25618 / H37Rv)), sequence (I6X8D2 whole entry): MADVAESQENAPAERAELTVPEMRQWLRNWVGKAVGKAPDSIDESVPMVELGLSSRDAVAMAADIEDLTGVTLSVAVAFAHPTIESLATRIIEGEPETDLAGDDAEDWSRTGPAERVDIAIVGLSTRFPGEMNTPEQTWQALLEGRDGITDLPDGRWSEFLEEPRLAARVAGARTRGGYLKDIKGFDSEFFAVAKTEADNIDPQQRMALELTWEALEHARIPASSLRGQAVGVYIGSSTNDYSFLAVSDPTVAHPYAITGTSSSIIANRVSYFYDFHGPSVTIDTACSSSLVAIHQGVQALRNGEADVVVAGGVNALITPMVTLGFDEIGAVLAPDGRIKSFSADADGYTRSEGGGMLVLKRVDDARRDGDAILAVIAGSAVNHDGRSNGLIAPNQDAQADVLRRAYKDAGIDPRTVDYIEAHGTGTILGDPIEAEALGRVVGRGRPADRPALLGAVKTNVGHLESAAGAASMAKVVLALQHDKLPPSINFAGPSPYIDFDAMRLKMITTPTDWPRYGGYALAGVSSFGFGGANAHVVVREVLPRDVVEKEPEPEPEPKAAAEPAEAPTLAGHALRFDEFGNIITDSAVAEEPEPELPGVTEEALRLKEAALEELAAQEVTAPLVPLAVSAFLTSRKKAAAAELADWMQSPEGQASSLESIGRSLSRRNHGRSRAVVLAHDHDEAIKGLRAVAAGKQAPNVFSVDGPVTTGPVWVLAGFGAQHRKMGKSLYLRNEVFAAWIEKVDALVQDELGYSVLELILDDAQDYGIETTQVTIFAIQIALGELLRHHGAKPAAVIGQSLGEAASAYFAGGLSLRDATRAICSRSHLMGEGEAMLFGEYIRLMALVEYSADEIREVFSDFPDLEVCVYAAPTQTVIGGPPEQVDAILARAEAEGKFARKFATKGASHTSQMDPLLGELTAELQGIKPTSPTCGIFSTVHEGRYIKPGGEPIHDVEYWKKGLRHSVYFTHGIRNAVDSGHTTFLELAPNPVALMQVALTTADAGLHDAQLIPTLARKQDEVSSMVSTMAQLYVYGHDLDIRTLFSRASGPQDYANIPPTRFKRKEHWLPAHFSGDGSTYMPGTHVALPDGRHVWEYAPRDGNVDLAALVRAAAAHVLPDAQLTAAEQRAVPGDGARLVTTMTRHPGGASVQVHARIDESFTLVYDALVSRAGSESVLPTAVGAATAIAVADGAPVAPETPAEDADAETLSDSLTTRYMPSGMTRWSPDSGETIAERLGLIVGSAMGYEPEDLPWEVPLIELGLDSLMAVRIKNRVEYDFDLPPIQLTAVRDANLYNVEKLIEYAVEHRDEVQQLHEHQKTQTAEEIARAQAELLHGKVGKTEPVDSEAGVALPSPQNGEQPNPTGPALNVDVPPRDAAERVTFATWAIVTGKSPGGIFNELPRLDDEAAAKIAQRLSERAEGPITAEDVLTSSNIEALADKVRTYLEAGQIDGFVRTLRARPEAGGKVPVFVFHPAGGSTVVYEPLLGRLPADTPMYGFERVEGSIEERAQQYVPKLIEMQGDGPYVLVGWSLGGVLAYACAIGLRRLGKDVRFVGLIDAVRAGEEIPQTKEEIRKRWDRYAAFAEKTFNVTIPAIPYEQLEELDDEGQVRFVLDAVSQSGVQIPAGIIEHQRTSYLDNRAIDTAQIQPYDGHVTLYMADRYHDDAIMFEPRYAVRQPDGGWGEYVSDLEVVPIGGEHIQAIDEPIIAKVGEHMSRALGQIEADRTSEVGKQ

SMILES	Percent Effect [%]
Cc1noc(C)c1CN1CC[C@H]2C[C@H](c3ccncn3)O[C@@H]2C1	-14.6
CC(=O)NCC(=O)N1C[C@H](OCc2cccnc2)[C@H]2COC[C@H]21	-10.5
Cc1ccc(OCc2occc2C(=O)N2C[C@@H]3[C@@H](CN(C)C)[C@@H]3C2)cc1	-36.4
Cc1noc([C@]23COC[C@H]2CN(S(=O)(=O)N(C)C)C3)n1	-30.1
CC(C)CN1CCN(Cc2nc3c(s2)CCCC3)[C@H]2CS(=O)(=O)C[C@H]21	3.91
Cc1noc([C@@H]2C[C@H]3OCC[C@H]3N(S(C)(=O)=O)C2)n1	-22.1
COCCn1c2c(ccc1=O)CCN(Cc1ccoc1)CC2	19
CN(C)CCN1CCC(CNCc2c[nH]nc2C(C)(C)C)CC1	-14.5
O=C1CNc2ncnc(N3CCN(Cc4ccccc4F)CC3)c2N1	84.6
Cc1nc(C(=O)N(C)CC(F)(F)C(F)(F)F)c2ccccn12	132
CCOc1ccc2nc(CN3CCC(CNC(C)=O)C3)ccc2c1 (stereo not drawn)	-18.1
O=C([C@H]1COC[C@H]2CN(C3CCOCC3)C[C@H]21)N1CCCO1	-30.7
CS(=O)(=O)N[C@@H]1CN(Cc2ccoc2)C[C@@H]2CCCO[C@@H]21	-30.2
c1cnn(CCCO[C@@H]2CC[C@H]3[C@H]2OCCN3CC2CC2)c1	-15.8
N#Cc1cccnc1N1CCCC(CO)(Cc2cccc(Cl)c2)C1 (stereo not drawn)	96.8
N#Cc1ccc(N2CCCC(CO)(CCOc3ccccc3)C2)nc1 (stereo not drawn)	13.8
CNc1cncc(C2CCCN2c2cc(C)ncn2)n1 (stereo not drawn)	55
CN(C)C(=O)c1cc2c(nc1NCC1CC1)CCN(CC1CC1)CC2	-12.7
CCc1n[nH]c(C2CN(C(=O)Cn3ccccc3=O)CCO2)n1 (stereo not drawn)	-11.9
Cc1nc(N2CCCC2)ncc1C(=O)Nc1ccc(Br)cc1	-0.502
CN(Cc1ccccc1)C(=O)c1nc(S(C)(=O)=O)n2ccccc12	-33.7
Cn1c(NCC(=O)N2CCCC2)c(C#N)c(=O)n(C)c1=O	51.5

SMILES	Percent Effect [%]
CCc1ccc(CN2C[C@H](OC)[C@H]3COC[C@H]32)o1	-5.96
Cc1ncc2c(n1)CN(CCCc1nc3ccccc3o1)CC2	94.6
Cc1cccn2c(=O)cc(CSCC(=O)Nc3nnc(C(C)C)s3)nc12	98.2
Cn1cncc1C(=O)N1C[C@@H]2CCN(c3cnccn3)C[C@@H]2C1	-6.26
CC(=O)N1[C@H](CN(C)C)C[C@@H]2CN(C(=O)c3cccc(F)c3)CC[C@@H]21	-7.05
CCOCC(=O)N1C[C@@H]2CC[C@H](C1)N(Cc1ccccn1)C2=O	-4.9
COc1ccc2nc(C[C@@H]3C[C@@H](C(C)C)[C@H](CN(C)C)C=C3C)[nH]c2n1	-71.1
C=Cn1ncc(CN2C[C@@H]3C[C@@H](O)CN3C[C@@H]2Cc2ccccc2)c1C	-6.39
COc1cc(N2C[C@@H]3COC[C@]3(COCc3cccc(C)n3)C2)ncn1	-18.9
Cc1ccccc1S(=O)(=O)N[C@@H]1CC[C@@H](N2CCNC(=O)C2)[C@@H]1O	53
Cc1cnn(CC2CCCN2Cc2cc(=O)n3ccccc3n2)c1 (stereo not drawn)	2.94
Cc1nc2c(Nc3cccc(C#N)c3)nc(N)nc2n1C	58.8
CCN1CCN(C(=O)c2cnc3c(cnn3C3CCCC3)c2)CC1	2.83
CN(C)CCO[C@H]1CN(C(=O)c2cscn2)[C@@H]2COC[C@H]12	4.36
Cn1cc(-c2ncc3c(c2C(=O)O)CCN(CC2CC2)C3)cn1	-9.1
O=C(c1cc(F)cc(F)c1)N1C[C@H]2CNC[C@H]2C1	-29.4
Cc1cc(C)c2cc(CNCc3ccco3)c3nn(C)c(=O)n3c2c1	-29.8
CC(C)CN1C[C@H]2CCN(C(=O)NC3CCCC3)CC[C@H]2S1(=O)=O	6.92
CN(C)C[C@]12COC[C@H]1CN(Cc1ccc3ccccc3n1)C2	-18.2
Cc1cnc(N2CCN3C[C@H](OCc4ccccn4)C[C@H]3C2)nc1	-24.2
CCOCCN1Cc2ncn(C)c2C(COCC2CCOCC2)C1 (stereo not drawn)	55.1
Cc1n[nH]c(C)c1CCN(C)c1ccc(-c2nc(C3CC3)no2)cn1	62.8

SMILES	Percent Effect [%]
Cn1cc(NC(=O)c2ccccn2)cc(Cl)c1=O	-33.4
COCc1noc(-c2ccc(N(C)Cc3cc(C)no3)nc2)n1	-8.23
Cn1nc(C2CCCN2)c2c(C(=O)NCC(F)(F)F)cc(C3CC3)nc21 (stereo not drawn)	119
CCS(=O)(=O)NCC1CCN(c2cnccn2)CC1	-18.7
Cn1cccc1C(=O)N1C[C@H]2CC[C@@H]1CN(Cc1cscn1)C2	-21.5
COc1ccc(CN2CC[C@@H]3CN(S(C)(=O)=O)CCO[C@@H]3C2)cc1	-17.7
CN(C)C(=O)c1nc(-c2ccc(S(C)(=O)=O)cc2)c2cnccn12	9.33
Cc1noc([C@@H]2C[C@H]3OCC[C@H]3N(S(=O)(=O)c3ccccc3)C2)n1	-2.66
O=C1[C@@H]2CCN(C3CCOCC3)C[C@@H]2OCCN1Cc1cccnc1	-7.59
Cn1nccc1CCC(=O)N1CCCC(c2cnccn2)C1 (stereo not drawn)	54.2
Cc1cc(C(=O)N2CC[C@H]3[C@H](C[C@@H](CN4CCCC4)N3C)C2)c(C)o1	-16.7
CC(C)c1cc(N2CCC(N)CC2)n2nccc2n1	61.4
O=C(c1cscn1)N1CC[C@H]2[C@@H]1CCC(=O)N2c1ccccc1	-9.46
COCCN1C[C@H]2CN(C(=O)c3ccc4c(c3)OCO4)CCN2C1=O	8.89
CNC(=O)c1cc2c(nc1NC(C)C)CCNCC2	73.6
Cc1oc(-c2nc(C#N)c(NC3CC3)o2)cc1S(=O)(=O)N1CCCC1	-2.87
Cc1noc(C)c1CN1C[C@@H]2CCCO[C@@H]2[C@H](Nc2ccccn2)C1	-22.7
CN1C(=O)C[C@@H]2[C@@H]1CCN2C(=O)c1ccc[nH]1	-5.06
Cc1cccc(CN2C[C@@H]3CN(C(=O)C4CCOC4)C[C@@H]3C2=O)c1 (stereo partly drawn)	-8.77
COc1ncccc1NC(=O)NC(C)c1nncn1C (stereo not drawn)	-5.35
O=C(C1CC(F)(F)C1)N1C[C@@H]2CN(Cc3ccoc3)CCO[C@@H]2C1	-7.81
Cc1cccc(CN2C[C@@H]3OCCN(c4cnccn4)[C@@H]3C2)n1	-4.22

SMILES	Percent Effect [%]
CC1CCN(S(=O)(=O)c2cccn(CC(=O)NC3CCCC3)c2=O)CC1	3.17
N#Cc1cccc(N2CCC(CO)(CCCc3ccccc3)CC2)n1	67.6
COc1ccc(C2Nc3ccccc3NC3=C2C(=O)NC3)cc1OC (stereo not drawn)	-7.87
COc1cccc(-c2noc(-c3ccc(NCC(C)O)nc3)n2)c1OC (stereo not drawn)	30.5
CS(=O)(=O)CCCSc1n[nH]c(-c2ccc3c(c2)CCC3)n1	66.3
COc1cccc(-c2noc(-c3ccc(NCCCO)nc3)n2)c1OC	40.8
Fc1cccc(CN2C[C@@H]3CN(c4ncccn4)C[C@@H]3C2)c1	-4.52
CCc1cccc(NS(=O)(=O)c2cc(C)c(C(=O)O)s2)c1	56.8
Fc1ccc(CN2CCO[C@H]3[C@H](OCCN4CCCC4)CC[C@@H]32)cc1	-7.44
CCCc1ccc(CN2C[C@H]3C(=O)N(CC4CC4)C[C@@]3(C(=O)O)C2)o1	-6.91
COc1ncccc1CN1C[C@@H]2COC[C@]2(CNS(C)(=O)=O)C1	1.01
O=C(CC[C@@H]1CCCN2CCCC[C@H]12)NCCc1nc(O)cc(O)n1	-3.34
COc1ccsc1C(=O)Nc1cc(Cl)c(=O)n(C)c1	-16.3
Cc1nc(C)n(C2CCCN(C(=O)c3ccccc3C)C2)n1 (stereo not drawn)	-12.6
Cc1ccc(CS(=O)(=O)N2CC[C@H]3[C@H]2CCN3C)cc1	37.1
O=C(N[C@H]1CN(Cc2cccs2)[C@@H]2CCCO[C@H]12)c1cccnc1	-28.5
N#Cc1cc(C#N)c(SCC(=O)NCc2ccc(F)cc2)nc1N	-6.72
CCOC(=O)[C@@H]1[C@@H](c2ccccc2)CN2CCN(C(=O)N(C)C)C[C@H]12	-2.04
Nc1cc(C(=O)NCC2CCN(Cc3cccc(O)c3)C2)ccn1 (stereo not drawn)	-14.3
COCCN1C[C@H]2CC[C@@H]1CN(Cc1nc3ccccc3n1C)C2	-34.6
Cc1cc(Cn2c(=O)c3c(C(F)(F)F)cc(C)nc3n2C)on1	3.92
Cc1cc(C(=O)N2C[C@@H]3COC[C@]3(c3nnc(C4CC4)o3)C2)on1	-7.03

SMILES	Percent Effect [%]
COc1cccc(-c2noc(-c3ccc(NCC(C)C)nc3)n2)c1OC	66
COc1cnc(N2CC(N3CCOCC3)C2)nc1-c1ccnn1C	54.8
COc1cccc(C(=O)N2CCc3c(nc(N)[nH]c3=O)C2)c1C	79.5
Cc1ccoc1-c1nnc(CN2CCOC(Cn3cccn3)C2)o1 (stereo not drawn)	-3.25
CC(=O)N1C[C@@H](c2ccsc2)[C@@H]2CN(CC3CCCCC3)CC[C@@H]21	18
Cc1nc(CCNC(=O)NC(C)c2ccc3c(c2)OCCO3)cs1 (stereo not drawn)	-9.04
Cc1ccc(C)c(OC2CCN(C(=O)NCC(=O)N3CCCC3)CC2)c1	-7.72
Cc1cccc(CO[C@@H]2CC[C@H]3[C@H]2OCCN3Cc2nccs2)n1	-27.1
Cc1cccc(C)c1Oc1ncccc1CNC(=O)C1(C)CCCNC1 (stereo not drawn)	-21.7
CC/C=C(\C)CN1CCC(CNC(=O)c2ccnc(N)c2)C1 (stereo not drawn)	-25.3
CC1(C)OCC(CNC(=O)c2cnn(-c3cc(Cl)ccc3Cl)c2N)O1 (stereo not drawn)	-5.14
COc1cccc(N2CCN(CC(O)c3ccc(C)cc3)CC2)c1 (stereo not drawn)	-26.6
O=C(Nc1nc2c(s1)CN(S(=O)(=O)C1CC1)CC2)c1c(F)cccc1F	-2.3
CO[C@@H]1CCN(S(=O)(=O)N(C)C)[C@@H]2CN(Cc3ccncc3)C[C@@H]21	-11
Cc1nn(C)cc1-c1ccnc(N(C)Cc2ccoc2)n1	139
O=C1CN([C@@H]2CC[C@@H](NS(=O)(=O)c3ccccc3F)[C@H]2O)CCN1	-2.59
CC(C)N1CCO[C@H]2CN(Cc3cc[nH]n3)C[C@H]21	-16.1
CCN(Cc1nc2c(cnn2C)c(=O)[nH]1)c1ccccc1	66.8
O=C(C1CCC1)N1C[C@@H]2CC[C@H](C1)N(S(=O)(=O)c1ccccc1)C2	-44.5
Cc1nc2c(cc1C(=O)O)CCN(CC1CC1)CC2	-19.8
